Bioassay records as filed in PubChem BioAssay.
DSG3 Ab inh – inhibitors of pemphigus antibody binding to human desmoglein-3. P32926. DSG3-coupled beads, scFv-anti-DSG3-GFP binding, flow cytometry; hits give low values. binding (percent of control), % at 10 µM. 310,000 compounds, 0.48% hits;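 active = binding more than 3 SD below its plate's average and above zero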;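 also: hits lower antibody fragment binding to DSG3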
Target sequence (P32926 whole entry, looked up, the tested form may be a part): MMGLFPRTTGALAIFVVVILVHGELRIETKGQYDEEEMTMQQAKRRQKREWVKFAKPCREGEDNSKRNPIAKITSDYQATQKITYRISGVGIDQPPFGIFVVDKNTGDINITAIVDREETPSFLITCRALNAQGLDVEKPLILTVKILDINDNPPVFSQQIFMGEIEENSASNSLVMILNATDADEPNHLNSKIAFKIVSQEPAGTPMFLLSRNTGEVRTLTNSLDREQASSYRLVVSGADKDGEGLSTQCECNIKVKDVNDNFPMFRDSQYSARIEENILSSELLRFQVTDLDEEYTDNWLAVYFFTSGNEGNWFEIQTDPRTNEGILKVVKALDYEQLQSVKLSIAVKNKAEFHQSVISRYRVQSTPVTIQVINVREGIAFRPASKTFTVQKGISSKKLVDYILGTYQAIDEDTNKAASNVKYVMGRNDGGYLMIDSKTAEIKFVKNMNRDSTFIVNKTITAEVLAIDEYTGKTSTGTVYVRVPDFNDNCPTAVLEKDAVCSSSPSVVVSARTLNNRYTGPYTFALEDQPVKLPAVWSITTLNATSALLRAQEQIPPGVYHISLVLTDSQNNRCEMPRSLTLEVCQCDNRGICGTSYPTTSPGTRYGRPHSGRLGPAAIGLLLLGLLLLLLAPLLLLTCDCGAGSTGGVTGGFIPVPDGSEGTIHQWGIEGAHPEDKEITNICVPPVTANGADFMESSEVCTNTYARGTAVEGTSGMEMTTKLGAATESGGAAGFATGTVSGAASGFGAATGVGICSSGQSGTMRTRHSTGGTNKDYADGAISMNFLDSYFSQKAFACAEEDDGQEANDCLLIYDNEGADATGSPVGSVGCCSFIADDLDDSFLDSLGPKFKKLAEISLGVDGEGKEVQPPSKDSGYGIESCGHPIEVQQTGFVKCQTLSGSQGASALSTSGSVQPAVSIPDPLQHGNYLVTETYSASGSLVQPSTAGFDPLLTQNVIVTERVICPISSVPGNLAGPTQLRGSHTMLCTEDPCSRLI
rCAG binder – r(CAG) repeat RNA binding. 370,000 compounds, 1.3% hits. TO-PRO-1 dye displacement fluorescence. AID 651821. inhibition, % at 3 µM;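 active = inhibition above the plate cutoff, the mean of all test compounds on that plate plus 3 SD, cut at about 35% in these data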;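 also: 0% = DMSO alone and 100% = 100 µM mitoxantrone as full dye displacement; higher means more dye released from RNA so lower well fluorescence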
DAGLB inhibitor – diacylglycerol lipase beta (human) inhibition | Q8NCG7 | HEK293T DAGLB membrane lysate, EnzChek fluorogenic substrate | inhibition, % at 5.17 µM | 340,000 compounds, 0.059% hits | AID 504411; in the data active = inhibition above about 34%;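 also: 0% = enzyme with vehicle and 100% = wells lacking enzyme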
MsrA act – activators of bovine methionine sulfoxide reductase A; purified bovine MsrA, absorbance read-out; activation, % at 10.6 µM; 360,000 compounds, 0.3% hits; in the data active = activation above about 7.5%;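 also: 0% = vehicle and 100% = reference activator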
NadD inh – inhibitors of Staphylococcus aureus NadD. purified NadD enzyme, colorimetric absorbance read-out. inhibition, % at 20 µM. 360,000 compounds, 0.78% hits; in the data active = inhibition above about 26%
MsrA inh – bovine MsrA inhibition; AID 651718; purified bovine MsrA, absorbance read-out; 360,000 compounds, 0.75% hits; inhibition, % at 15.5 µM; in the data active = inhibition above about 4.5%;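 also: 0% = vehicle wells with enzyme and 100% = reference inhibitor wells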
* hit, by the source's call; . = no result shown. Sampled rows, rich in hits. Any-hit rate of the full collection: about 3.2%.

SMILES	DSG3 Ab inh	rCAG binder	DAGLB inhibitor	MsrA act	NadD inh	MsrA inh
Cc1ccc(-c2nc3sc(C#N)c(N)n3c(=O)c2C#N)cc1	68*	32	-5	2	4	0
COc1ccc(NC(=O)c2ccc3c(c2)C(=O)N(Cc2cccnc2)C3=O)cc1	70*	0	-1	2	0	0
O=C(Nc1ccc(F)cc1)Nc1ccccc1NS(=O)(=O)c1cccs1	87	19	2	-3	-6	0
O=c1[nH][nH]c2cc(=O)n(-c3ccc(Cl)cc3)nc12	90	43*	10	-5	4	1
CC(OC(=O)c1c2c(nc3ccccc13)/C(=C\c1ccc3c(c1)OCO3)CCC2)C(=O)Nc1ccc(S(N)(=O)=O)cc1 (stereo not drawn)	92	.	-79	-4	44*	.
CCOc1cc(-c2cc(-c3ccc(C)o3)nc(N)c2C#N)ccc1O	96	8	-3	-3	3	1
CCn1c(SCC(=O)Nc2ccc(C(N)=O)cc2)nc2sc(C)c(C)c2c1=O	.	3	.	.	.	.
O=C(Nc1cc([N+](=O)[O-])ccc1O)c1cccc([N+](=O)[O-])c1	111	2	1	-2	-2	0
O=C(Cc1ccc(F)cc1)N/N=C/c1ccc(-c2ccc(Cl)c(C(=O)O)c2)o1	102	2	2	-5	2	3
Cn1nc(-c2ccccn2)nc2c(=O)n(C)c(=O)nc1-2	99	0	-24	59*	-3	0
Cc1cccc(NC(=S)N(Cc2ccc(Cl)cc2)Cc2ccc(C(=O)O)cc2)c1	98	27	2	-3	0	-1
CC(C)(C)c1ccc(OCc2ccc(C(=O)N/N=C/c3ccc(O)c(O)c3)cc2)cc1	111	17	5	-6	72*	1
COc1ccc(NC(=O)c2ccco2)cc1NC(=O)c1ccccc1F	85*	1	-1	-2	1	-1
CC1(c2nnnn2-c2ccc3ccccc3c2)CSCC(=O)N1C1CC1 (stereo not drawn)	.	2	.	.	.	.
CCC(Sc1nc(-c2ccccc2)c(C#N)c(=O)[nH]1)C(=O)Nc1cc(C)on1 (stereo not drawn)	86	50*	8	1	-2	0
O=C(O)CC(CNS(=O)(=O)c1cccc2nsnc12)c1ccccc1 (stereo not drawn)	40*	0	.	-12	1	1
Cn1sc2ccccc2c1=O	.	2	1	7.8*	-3	1
COc1cc(C(=O)Nc2nc3ccc(S(C)(=O)=O)cc3s2)cc(OC)c1C	101	19	-3	-2	4	0
N#Cc1nc(-c2ccc(OCc3ccccc3)cc2)oc1N1CCC(C(N)=O)CC1	66*	3	2	-5	-10	-1
Cc1ccc2c(c1C)NC(C(=O)O)C1CC=CC21 (stereo not drawn)	35*	.	5	-12	17	.
CCCOc1ccc(C2C(C(=O)c3cc4ccccc4o3)=C(O)C(=O)N2c2cc(C)on2)cc1 (stereo not drawn)	96	31	12	-9	10	1
CN1C=C/C(=C\c2cc[n+](C)c3ccccc23)c2ccccc21	94	16	2	5	1	48*
COc1ccc(C2C(C(=O)Nc3ccc(Cl)c(Cl)c3)CCC(=O)N2c2ccc(OC)cc2)cc1 (stereo not drawn)	.	7	.	.	.	.
COC(=O)[C@]12C[C@H](CC(=O)N3CCSCC3)C(=O)N(Cc3ccco3)C1=C[C@H](COCc1ccccc1)O[C@@H]2C	.	6	.	.	.	.
C#CCOCCOCCOCCNc1nc(N2CCN(C(=O)CCCCCCCCCCNC(=O)[C@H]([C@@H](C)CC)n3cc(CCCCCN)nn3)CC2)nc(N2CCN(C(=O)CCCCCCCCCCNC(=O)[C@H]([C@@H](C)CC)n3cc(CCCCN=C(N)N)nn3)CC2)n1	160	.	-4	-6	48*	.
SMILES	DSG3 Ab inh	rCAG binder	DAGLB inhibitor	MsrA act	NadD inh	MsrA inh
O=C(Cc1cccc(NC(=O)C2CCCN(C(=O)C3CCCC3)C2)c1)Nc1cccc(C(=O)N2CCOCC2)c1 (stereo not drawn)	104	4	-1	-1	3	1
CC(NC(=O)c1cccc(S(=O)(=O)N2CCc3ccccc32)c1)c1ccco1 (stereo not drawn)	98	7	-2	-8	-13	0
COc1cc(/C=C2\C(=N)N3N=C(N4CCOCC4)SC3=NC2=O)ccc1OC(=O)c1ccccc1	93	27	5	-7	37*	0
CCN(CC)C(=O)c1cc2c(=O)n3cccc(C)c3nc2s1	107	0	-1	-4	-2	4
c1cc(N2CCOCC2)ccc1-c1ccc2nncn2c1	.	2	.	-2	3	1
CCCC(=O)Nc1ccc2c(c1)C(=O)N(C)[C@H]1CC[C@@H](CC(=O)OC)O[C@@H]1CO2	.	0	.	.	.	.
Cc1cc(O)c(-c2cc(C(=O)NCc3ccc4c(c3)OCO4)[nH]n2)cc1C	82*	7	-2	-14	5	2
CN1C(=CC=C2C=C(I)C(=O)C(I)=C2)C(C)(C)c2ccccc21	59*	-5	7	-5	13	-1
O=C(Cn1sc2ccccc2c1=O)Nc1ccc(Cl)cc1	72*	5	2	5	-3	0
Oc1c(N=Nc2ccccn2)ccc2ccccc12	78	10	40*	-1	-1	1
O=C(NCCN1C(=O)S/C(=C/c2cccnc2)C1=O)c1ccc(S(=O)(=O)N2CCCC2)cc1	.	4	3	-5	0	2
COc1ccc(C(C(=O)NC2CCCCC2)N(Cc2cccs2)C(=O)Cc2c[nH]c3ccccc23)cc1 (stereo not drawn)	30*	9	2	-2	19	3
O=C(NCC1CCCO1)c1ccc2c(c1)C(=O)N(c1cccc([N+](=O)[O-])c1)C2=O (stereo not drawn)	41*	5	-3	-14	-1	-1
Cc1c(N=C2NN=C(c3c[nH]c4ccccc34)CS2)c(=O)n(-c2ccccc2)n1C	85*	14	2	-14	12	5
COc1cccc(/C=N\N2CCN(c3ccc(C)cc3)CC2)c1O	.	1	.	.	.	.
Oc1ccc2ccccc2c1/C=N/Nc1nnc(-c2ncc[nH]2)c2ccccc12	97	12	5	-3	51*	1
COc1cc(/C=C2/SC(=S)N(CC(=O)O)C2=O)ccc1OCC(=O)Nc1ccc(C)c(C)c1	.	16	2	-4	30*	-1
COc1cc(/C=C2/C(=N)N3OC(C)=CC3=NC2=O)ccc1OC(=O)c1ccco1	61*	1	0	-3	3	0
